Active and inactive are the calls of the source.

A short description of assay [1]: small molecules captured by biotinylated probe aFSTL3 – biochemical, small-molecule microarray, fluorescence 635/667, stem cell growth factor project, primary screen (AID 1064).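 Further: measures binding of the biotinylated anti-FSTL3 antibody to printed compounds.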 To be noted: higher = more signal.
The nature of assay [2]: binders from COS7 lysate, DM2A8 probe, primary screen, torsin A project, cell lysate, small-molecule microarray, fluorescence 635/667 (AID 1065). To be noted: higher = more signal, COS7 lysate expressing mutant human TOR1A.
A short description of assay [3]: small molecules captured by biotinylated probe aFGF2 – biochemical, small-molecule microarray, fluorescence 635/667, stem cell growth factor project, primary screen (AID 1067).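 Further: measures binding of biotinylated aFGF2 protein to printed compounds on slides; z-score merges feature fluorescence and signal-to-noise across triplicate slides.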 To be noted: higher = more signal.
Assay [4] is described as follows: small molecules captured by biotinylated probe aFGF10 – biochemical, small-molecule microarray, fluorescence 635/667, stem cell growth factor project, primary screen (AID 1071).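 Further: score merges 667 nm spot intensity and signal to noise from triplicate slides.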 As to conditions: higher = more signal.
The target in assay [5] is Neurogenic locus notch homolog protein 2 (Homo sapiens) (UniProt Q04721). Description: small molecules binding Notch2 protein – biochemical, small-molecule microarray, 635 nm fluorescence, stem cell growth factors, primary screen (AID 1073). As to conditions: higher = more signal.
In assay [6] the target is Pro-neuregulin-1, membrane-bound isoform (Homo sapiens) (UniProt Q02297). Nature of the assay: small molecules binding neuregulin-1 protein – biochemical, small-molecule microarray, fluorescence 635/667, psychiatric disease protein project, primary screen (AID 1075).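 Further: score combines 667 nm spot fluorescence with signal to noise.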 To be noted: NRG1 binding, 635 nm fluorescence, higher = more signal.
Sequence of Pro-neuregulin-1, membrane-bound isoform (Homo sapiens) (Q02297 whole entry, looked up, the tested form may be a part, canonical isoform): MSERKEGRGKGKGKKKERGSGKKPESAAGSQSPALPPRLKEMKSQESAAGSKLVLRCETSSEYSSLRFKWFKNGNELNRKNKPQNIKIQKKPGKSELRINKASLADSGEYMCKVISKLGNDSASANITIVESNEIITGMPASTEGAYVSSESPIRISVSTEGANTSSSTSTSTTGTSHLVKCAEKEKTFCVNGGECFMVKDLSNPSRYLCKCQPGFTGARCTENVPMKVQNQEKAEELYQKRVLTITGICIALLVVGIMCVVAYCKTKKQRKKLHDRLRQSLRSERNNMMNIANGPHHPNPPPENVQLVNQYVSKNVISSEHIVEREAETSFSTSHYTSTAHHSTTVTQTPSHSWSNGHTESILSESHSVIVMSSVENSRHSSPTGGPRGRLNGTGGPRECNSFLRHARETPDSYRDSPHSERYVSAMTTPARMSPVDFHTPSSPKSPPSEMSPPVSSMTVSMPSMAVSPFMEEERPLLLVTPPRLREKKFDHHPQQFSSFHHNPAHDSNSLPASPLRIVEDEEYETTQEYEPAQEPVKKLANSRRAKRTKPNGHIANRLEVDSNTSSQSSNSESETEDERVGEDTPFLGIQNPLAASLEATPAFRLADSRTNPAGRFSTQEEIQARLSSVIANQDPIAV
Assay [7] has as its system Neuregulin-1 EGF-like domain. Description: small molecules binding NRG1 EGF domain – biochemical, small-molecule microarray, 635 nm fluorescence, primary screen (AID 1081).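 Further: binding of the protein to compounds printed on small-molecule microarray slides.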 To be noted: higher = more signal.
Assay [8] in a line: FRG1 expression reporter modulators in myotubes – cell-based, C2C12 myotubes, firefly/Renilla luciferase, luminescence, FRG1 inhibition for FSHD, primary screen (AID 1084). As to conditions: FRG1 promoter luciferase, higher = more signal, called active from +8 up or from −8 down.
A short description of assay [9]: small molecules captured by biotinylated probe aFST – biochemical, small-molecule microarray, fluorescence 635/667, stem cell growth factor project, primary screen (AID 1086).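 Further: score merges 667 nm fluorescence with signal-to-noise of each printed compound spot.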 To be noted: higher = more signal.
Assay [10] is described as follows: binders of probe aHhip on microarray, primary screen, stem cell growth factor project, biochemical, small-molecule microarray, fluorescence 635/667 (AID 1087).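 Further: score merges spot fluorescence at 667nm with spot signal to noise ratio.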 As to conditions: higher = more signal.
Assay [11] deals with PRMT1 (protein arginine N-methyltransferase 1). Description: small molecules binding arginine methyltransferase PRMT1 – biochemical, small-molecule microarray, 635 nm fluorescence, primary screen (AID 1088).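 Further: binding of Prmt1 protein to compounds spotted on small-molecule microarray slides.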 As to conditions: higher = more signal.
A short description of assay [12]: growth effects on S. cerevisiae YJM789 – YJM789 clinical isolate, OD600, 24 h, basal, primary screen (AID 1089).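 Further: growth of clinical yeast isolate S. cerevisiae YJM 789 seeded 1000 cells per well; test concentration not given here.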 As to conditions: higher = more signal, called active from +8 up or from −8 down.
A short description of assay [13]: S. pombe growth modifiers, basal conditions – strain 972, OD600, 24 h, no modulator, primary screen (AID 1090).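 Further: basal condition with compound alone and no growth modifier present; test concentration not given here.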 To be noted: S. pombe 972 growth, higher = more signal, called active from +8 up or from −8 down.
Assay [14] can be described thus: budding yeast growth modifiers under rapamycin – strain BY4716, OD600, 96 h, primary screen (AID 1091). Further: test concentration not given here. To be noted: S. cerevisiae BY4716 + rapamycin, higher = more signal, called active from +8 up or from −8 down.
In assay [15] the target is Torsin-1A-interacting protein 2 (Homo sapiens) (UniProt Q8NFQ8). Description: small molecules binding lysate-expressed LULL1 – cell lysate, human LULL1 lysate, 635/667 nm fluorescence, primary screen (AID 1092).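 Further: probe is lysate of COS7 cells overexpressing human LULL1; score merges per-feature 667 nm fluorescence with signal-to-noise.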 To be noted: small-molecule microarray, hLULL1 lysate binding, 635 nm fluorescence; higher = more signal.
Sequence of Torsin-1A-interacting protein 2 (Homo sapiens) (Q8NFQ8 whole entry, looked up): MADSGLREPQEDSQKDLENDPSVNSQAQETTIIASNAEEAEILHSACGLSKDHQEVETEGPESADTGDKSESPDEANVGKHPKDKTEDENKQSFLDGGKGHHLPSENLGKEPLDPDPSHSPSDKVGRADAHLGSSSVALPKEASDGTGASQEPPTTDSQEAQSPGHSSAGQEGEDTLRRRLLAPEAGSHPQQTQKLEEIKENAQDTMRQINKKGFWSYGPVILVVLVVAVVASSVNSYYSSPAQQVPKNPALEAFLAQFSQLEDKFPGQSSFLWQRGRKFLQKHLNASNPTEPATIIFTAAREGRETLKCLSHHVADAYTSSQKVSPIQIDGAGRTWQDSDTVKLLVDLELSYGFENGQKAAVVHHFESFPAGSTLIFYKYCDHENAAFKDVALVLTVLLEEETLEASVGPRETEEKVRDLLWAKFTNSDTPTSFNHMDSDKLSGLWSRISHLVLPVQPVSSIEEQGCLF
Assay [16] in a line: optical density change of DRC41 E. coli – strain DRC41, OD650, 24 h, E. coli filamentation project, primary screen (AID 1093).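 Further: MC1000 strain lacking acrAB efflux and sulA so SOS filamentation is blocked; test concentration not given here.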 As to conditions: E. coli DRC41 growth, higher = more signal, called active from +8 up or from −8 down.
A short description of assay [17]: probe aLefty2 binding to arrayed compounds – biochemical, biotinylated probe, 635/667 nm fluorescence, primary screen (AID 1094).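 Further: score merges spot fluorescence near 667 nm with spot signal-to-noise ratio.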 To be noted: small-molecule microarray, higher = more signal.
The test system of assay [18] is Noggin (protein binding on small-molecule microarray). Nature of the assay: small molecules binding Noggin protein – biochemical, 635/667 nm fluorescence, primary screen (AID 1095).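 Further: score merges 667 nm feature fluorescence with signal to noise over triplicate slides.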 As to conditions: 635 nm fluorescence, higher = more signal.
Assay [19] addresses Neurogenic locus notch homolog protein 3 (Homo sapiens) (UniProt Q9UM47). Description: small molecules binding NOTCH3 protein – biochemical, 635/667 nm fluorescence, primary screen (AID 1096). As to conditions: small-molecule microarray, 635 nm fluorescence, higher = more signal.
Assay [20] is described as follows: probe aEGFR binding to arrayed compounds – biochemical, biotinylated probe, 635/667 nm fluorescence, primary screen (AID 1097).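 Further: probe is a biotinylated anti-EGFR antibody binding compounds printed on slides; score combines fluorescence near 667 nm and signal to noise of each spot.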 To be noted: small-molecule microarray, higher = more signal.

Sequence of Neurogenic locus notch homolog protein 3 (Homo sapiens) (Q9UM47 whole entry, looked up): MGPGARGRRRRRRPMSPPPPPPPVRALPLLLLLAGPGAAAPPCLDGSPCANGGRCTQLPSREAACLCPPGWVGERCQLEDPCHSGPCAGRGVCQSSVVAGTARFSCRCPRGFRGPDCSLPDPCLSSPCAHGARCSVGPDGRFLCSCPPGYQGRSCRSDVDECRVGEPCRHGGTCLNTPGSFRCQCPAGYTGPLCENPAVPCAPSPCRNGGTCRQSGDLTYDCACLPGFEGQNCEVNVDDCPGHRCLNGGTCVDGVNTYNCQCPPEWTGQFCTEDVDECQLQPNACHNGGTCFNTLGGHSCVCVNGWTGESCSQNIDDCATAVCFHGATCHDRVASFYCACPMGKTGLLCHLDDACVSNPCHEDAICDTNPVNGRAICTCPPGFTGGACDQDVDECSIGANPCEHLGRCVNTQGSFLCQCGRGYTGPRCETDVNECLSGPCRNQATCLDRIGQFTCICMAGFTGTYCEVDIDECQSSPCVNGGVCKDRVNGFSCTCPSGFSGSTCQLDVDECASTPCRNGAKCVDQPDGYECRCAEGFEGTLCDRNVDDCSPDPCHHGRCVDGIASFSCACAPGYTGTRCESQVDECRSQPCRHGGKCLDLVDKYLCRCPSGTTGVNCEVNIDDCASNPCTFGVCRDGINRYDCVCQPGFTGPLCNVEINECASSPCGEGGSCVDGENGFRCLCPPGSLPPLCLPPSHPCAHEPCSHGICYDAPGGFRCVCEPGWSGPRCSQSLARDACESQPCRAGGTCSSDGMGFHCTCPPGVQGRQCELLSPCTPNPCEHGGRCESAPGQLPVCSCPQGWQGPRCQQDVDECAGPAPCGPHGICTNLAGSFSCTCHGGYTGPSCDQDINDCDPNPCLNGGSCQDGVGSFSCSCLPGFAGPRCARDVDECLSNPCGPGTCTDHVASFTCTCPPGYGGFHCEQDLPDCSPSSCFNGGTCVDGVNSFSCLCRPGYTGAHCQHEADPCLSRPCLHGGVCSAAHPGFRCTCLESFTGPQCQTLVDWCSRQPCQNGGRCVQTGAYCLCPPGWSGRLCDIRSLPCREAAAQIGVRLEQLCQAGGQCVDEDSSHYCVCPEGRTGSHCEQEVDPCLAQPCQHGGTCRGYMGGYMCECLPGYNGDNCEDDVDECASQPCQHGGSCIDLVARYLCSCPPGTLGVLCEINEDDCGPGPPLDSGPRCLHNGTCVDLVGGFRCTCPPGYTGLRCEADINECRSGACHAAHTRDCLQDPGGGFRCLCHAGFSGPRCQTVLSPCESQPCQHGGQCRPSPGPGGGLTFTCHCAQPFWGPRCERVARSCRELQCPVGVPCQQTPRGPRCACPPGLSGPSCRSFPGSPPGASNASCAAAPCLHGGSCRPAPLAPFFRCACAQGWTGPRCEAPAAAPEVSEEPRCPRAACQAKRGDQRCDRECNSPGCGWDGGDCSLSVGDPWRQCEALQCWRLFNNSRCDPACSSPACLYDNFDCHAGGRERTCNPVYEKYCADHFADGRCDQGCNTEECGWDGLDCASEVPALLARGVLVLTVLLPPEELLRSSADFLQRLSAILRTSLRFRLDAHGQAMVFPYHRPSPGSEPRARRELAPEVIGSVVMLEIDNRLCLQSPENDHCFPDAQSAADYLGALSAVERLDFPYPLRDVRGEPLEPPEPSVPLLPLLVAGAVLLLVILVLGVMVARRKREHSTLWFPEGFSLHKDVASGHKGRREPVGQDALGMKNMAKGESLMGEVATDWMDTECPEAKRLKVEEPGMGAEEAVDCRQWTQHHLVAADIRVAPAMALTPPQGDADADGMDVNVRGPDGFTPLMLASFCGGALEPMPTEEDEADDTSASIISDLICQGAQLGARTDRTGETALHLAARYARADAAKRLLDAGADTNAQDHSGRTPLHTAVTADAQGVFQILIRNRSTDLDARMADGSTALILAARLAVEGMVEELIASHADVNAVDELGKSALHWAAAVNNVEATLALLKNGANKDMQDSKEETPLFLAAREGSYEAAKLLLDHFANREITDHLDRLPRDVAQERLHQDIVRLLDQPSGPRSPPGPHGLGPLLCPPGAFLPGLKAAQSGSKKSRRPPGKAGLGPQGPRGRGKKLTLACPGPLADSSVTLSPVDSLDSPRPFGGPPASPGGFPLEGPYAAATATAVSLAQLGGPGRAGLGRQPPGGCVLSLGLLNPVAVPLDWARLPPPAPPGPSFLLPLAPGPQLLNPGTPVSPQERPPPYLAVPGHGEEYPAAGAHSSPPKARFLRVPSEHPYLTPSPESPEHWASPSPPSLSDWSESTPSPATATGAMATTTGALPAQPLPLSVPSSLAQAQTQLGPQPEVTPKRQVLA

With `COC(=O)[C@@]1(Cc2ccccc2)[C@H]2c3cc(C(=O)N4CCCC4)n(CCSCCO)c3C[C@H]2CN1C(=O)c1ccccc1`, the composite z-score worked out at 0.729 in assay [1]; 0.773 in assay [2]; 0.457 in [3]; 0.525 in assay [4]; 1.83 in [5]; 1.66 in assay [6]. Further, the composite z-score in assay [7] worked out at 1.37; in assay [9] it was 0.894; in assay [10] it was 0.189; in assay [11], 0.465; in assay [15] it was 3.67; in [17], 0.788. In addition, the figures for the composite z-score in assay [18], in assay [19] and in [20] were 0.511, 0.899 and 0.0971, respectively. The z-score is -0.906 (inactive) in assay [8]; 0.118 (inactive) in assay [12]; 0.307 (inactive) in assay [13]; -0.0727 (inactive) in assay [14]; -1 (inactive) in assay [16].

Turning to `C=C(CCCC)C(=O)CC[C@H](OC(=O)c1ccccc1-c1ccccc1C(=O)O)c1ccccc1OCCO`, the composite z-score was -0.0134 in assay [1]; 0.814 in [2]; -0.149 in assay [3]; 0.76 in [4]; -0.331 in [5]; 1.06 in assay [6]. Further, the composite z-score in [7] was 1.07; in assay [9], -0.214; in assay [10], -0.249; in assay [11], 0.774; in assay [15] it was 0.189; in assay [17], -0.183. The composite z-score in assay [18] is 0.512; in assay [19], -0.025; in assay [20], -0.162. Moreover, the z-score in assay [8] was -1.42 (inactive); in assay [12], 0.604 (inactive); in assay [13], -0.659 (inactive); in [14], -0.918 (inactive); in assay [16], 1.07 (inactive).

As for `CCCCC=C[C@@H](NC(=O)c1ccccc1)c1ccccc1`, the composite z-score in assay [1] was found to be 0.277; in assay [2] it was 0.241; in assay [3], 0.0011; in assay [4] it was 0.356; in assay [5], 1.21; in assay [6], 0.868. The composite z-score in [7] was 1.02; in assay [9] it was 0.866; in assay [10], -0.206; in assay [11], 1.04; in assay [15] it was 3.51; in assay [17], -0.0261. For the same compound, the composite z-score in assay [18] was -0.328; in [19] it was 1.09; in [20] it was 0.0488. Moreover, the z-score in assay [8] is 1.03 (inactive); in assay [12], 0.409 (inactive); in assay [13], 0.336 (inactive); in assay [14], 0.889 (inactive); in assay [16], -1.37 (inactive).

In the case of `COc1cc2c(cc1OC)CN(C(=O)[C@@H]1[C@H]3C(=O)O[C@H](c4ccccc4)[C@H](c4ccccc4)N3[C@H](c3ccc(O)cc3)[C@@]13C(=O)Nc1ccc(C#CCCO)cc13)CC2`, the composite z-score in assay [1] is -0.281; in assay [2], 0.0865; in assay [3], -0.0962; in assay [4] it was 0.658; in assay [5], 0.711; in assay [6] it was 1.39. Also, the composite z-score in [7] is 1.17; in [9], 0.628; in assay [10], -0.201; in [11] it was 1.34; in assay [15], 2.5; in [17], -0.0809. The composite z-score in assay [18] is 0.32; in [19] it was 0.667; in assay [20], -0.0424. Besides, the z-score was -0.101 (inactive) in assay [8]; 1.09 (inactive) in assay [12]; 0.673 (inactive) in assay [13]; 1.81 (inactive) in [14]; -0.385 (inactive) in [16].

Take `COc1cc(NN2C(C(O)c3ccc(I)cc3)C=CC3C(=O)N(c4ccccc4)C(=O)C32)cc(OC)c1OC` (stereo not given): the composite z-score amounted to 0.32 in assay [1]; 0.808 in assay [2]; 0.145 in [3]; 0.868 in assay [4]; 1.55 in [5]; 2.04 in assay [6]. Further, the composite z-score was determined as 1.35 in [7]; 1.22 in assay [9]; 0.415 in assay [10]; 1.56 in [11]; 3.56 in assay [15]; 0.25 in assay [17]. In addition, the composite z-score was 0.218 in [18], 1.05 in assay [19] and -0.0423 in assay [20]. In addition, the z-score in assay [8] was -2.51 (inactive); in assay [12], 0.93 (inactive); in assay [13] it was -0.229 (inactive); in assay [14], 0.0332 (inactive); in assay [16], -0.699 (inactive).
